Bioassay records deposited in PubChem BioAssay by several laboratories.
This is a sample that favours compounds with a hit; in the whole collection about 1.9% have one here.
MLLE-PAM2 inh: inhibitors of PABP1 MLLE–PAM2 peptide binding, primary screen, biochemical, fluorescence polarization, FITC-PAM2, GST-MLLE | AID 588489, 2011 | inhibition, % at 20 µM | Polyadenylate-binding protein 1 (Homo sapiens), P11940 | 360,000 compounds, 0.36% hits; in the data active means inhibition above about 35%, passing the limit was not always enough;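 further: plate controls were DMSO wells with GST-MLLE for no effect and wells lacking GST-MLLE protein for full effect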
14-3-3 Bad PPI: inhibitors of 14-3-3 zeta/Bad binding, primary screen, biochemical, TR-FRET, bovine 14-3-3 zeta. TR-FRET 14-3-3zeta/Dy647-pBad peptide displacement, 1 h. 220,000 compounds, 0.71% hits. inhibition, % at 21.7 µM;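 active means inhibition above about 70%, limit read from the data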;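 further: 0% = full 14-3-3 plus peptide FRET controls and 100% = background without 14-3-3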
eIF4H inh: human eIF4H binding inhibitors, primary screen, translation initiation inhibitor project, biochemical, uHTS, fluorescence polarization. inhibition, % at 35 µM. Eukaryotic translation initiation factor 4H (Homo sapiens), Q15056. eIF4H fluorescence polarization binding assay. 290,000 compounds, 0.94% hits;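 further: calls also rest on retests at 20 µM and on dose response follow-up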
PABP polyA inh: PABP poly(A) RNA binding inhibitors, primary screen, biochemical, fluorescence polarization, uHTS; Polyadenylate-binding protein 1 (Homo sapiens), P11940; calls only at 35 µM; 290,000 compounds, 1% hits; AID 2014, 2009;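 further: calls also rest on retests at 20 µM and on dose response follow-up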
eIF4E 4G PPI: eIF4E–eIF4G protein interaction inhibitors, primary screen, biochemical, uHTS, TR-FRET, eIF4GI fragment; TR-FRET eIF4E-eIF4GI(517-606) binding, 2 h; inhibition, % at 21.7 µM; 220,000 compounds, 0.37% hits; Eukaryotic translation initiation factor 4E (Mus musculus) + Eukaryotic translation …;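 active means inhibition above about 30%, limit read from the data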;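 further: 0% = full FRET control wells and 100% = background wells lacking eIF4GI fragment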
Numbers without * were called inactive; [ ] = remark or other dose. Unless noted, how the calls were made is not given here.

O=c1/c(=C/c2ccco2)sc2nc(-c3ccccc3Br)nn12 was read as MLLE-PAM2 inh 5, 14-3-3 Bad PPI 2, eIF4H inh 45*, PABP polyA inh active and eIF4E 4G PPI -1.
Cc1cc(C)c(NS(=O)(=O)c2ccc3c(c2)oc(=O)n3C)c(C)c1 was read as MLLE-PAM2 inh -4.
Screening O=C(NC(=S)N1CCCCCC1)c1ccccc1Cl returned MLLE-PAM2 inh 44*, 14-3-3 Bad PPI -22, eIF4H inh -4, PABP polyA inh inactive and eIF4E 4G PPI 3.
Screening CC(=O)C1=CCC(c2cccs2)N(S(=O)(=O)c2ccc(C)cc2)C1 (centres undefined) returned MLLE-PAM2 inh 3.
For Cc1cccnc1NC1(C(F)(F)F)N=C2SCCN2C1=O (centres undefined) the results were MLLE-PAM2 inh 7, 14-3-3 Bad PPI -12, eIF4H inh -6, PABP polyA inh inactive and eIF4E 4G PPI 1.
Screening Nc1nc(-c2ccc(Cl)cc2)nn1C(=O)c1cccs1 returned MLLE-PAM2 inh 2, 14-3-3 Bad PPI -3, eIF4H inh inconclusive, PABP polyA inh active and eIF4E 4G PPI -4.
Cc1ccc(S(=O)(=O)/C(C#N)=C/c2c(N3CCN(Cc4ccccc4)CC3)nc3ccccn3c2=O)cc1 was read as MLLE-PAM2 inh 13, eIF4H inh inconclusive and PABP polyA inh active.
For COC(=O)Cn1c(=NC(=O)c2sc3ccccc3c2Cl)sc2cc(S(N)(=O)=O)ccc21 the results were MLLE-PAM2 inh -1, 14-3-3 Bad PPI 86*[fluorescence artefact?], eIF4H inh 15, PABP polyA inh inactive and eIF4E 4G PPI 7.
O=C(CNc1cccc([N+](=O)[O-])c1)N/N=C/c1ccc([N+](=O)[O-])o1 was read as MLLE-PAM2 inh -10, 14-3-3 Bad PPI -5, eIF4H inh 39, PABP polyA inh inactive and eIF4E 4G PPI -3.
O=C(NC(=S)Nc1cccnc1)c1cc2ccccc2o1 was read as MLLE-PAM2 inh 41*, 14-3-3 Bad PPI -4, eIF4H inh 34, PABP polyA inh inactive and eIF4E 4G PPI 1.
For Cc1c(C(=O)N2CCCC2)sc(NC(=O)c2ccccc2)c1C#N the results were MLLE-PAM2 inh 3, 14-3-3 Bad PPI 78*[fluorescence artefact?], eIF4H inh 0, PABP polyA inh inactive and eIF4E 4G PPI 0.
Screening CCOc1ccc(N2CC(C(=O)Nc3nnc(CC)s3)CC2=O)cc1 (centres undefined) returned MLLE-PAM2 inh -9, eIF4H inh 4 and PABP polyA inh inactive.
CCN(CC)c1ncnc2c1[nH]c1ccccc12 was read as MLLE-PAM2 inh -13, 14-3-3 Bad PPI -1, eIF4H inh 72*, PABP polyA inh active and eIF4E 4G PPI 3.
For c1coc(-c2nc(N=C3N=c4ccccc4=N3)[nH]c2-c2ccco2)c1 the results were MLLE-PAM2 inh -22.
Cc1cccc(NC(=O)CCS(=O)(=O)c2ccc3c(c2)NC(=O)CS3)n1 was read as MLLE-PAM2 inh 20, eIF4H inh 64 and PABP polyA inh active.
CC(=O)Nc1c2c3c(cccc3n(C)c1=O)C(=O)c1ccccc1-2 was read as MLLE-PAM2 inh 34, 14-3-3 Bad PPI 11, eIF4H inh 9, PABP polyA inh inactive and eIF4E 4G PPI 4.
For Cc1ccc([N+](=O)[O-])cc1N=C(c1ccc([N+](=O)[O-])cc1)N1CCOCC1 the results were MLLE-PAM2 inh 14, 14-3-3 Bad PPI -13, eIF4H inh -4, PABP polyA inh inactive and eIF4E 4G PPI 2.
Screening O=C(NC(NC(=S)N1CCOCC1)C(Cl)(Cl)Cl)c1cccc2ccccc12 (centres undefined) returned MLLE-PAM2 inh -71, 14-3-3 Bad PPI -11, eIF4H inh 8, PABP polyA inh inactive and eIF4E 4G PPI 0.
CC1(C)C(=O)C=C(N2CCCCC2)c2ccccc21 was read as MLLE-PAM2 inh 12.
For COCCN(C(=O)CSCc1ccccc1)c1c(N)n(Cc2ccccc2)c(=O)[nH]c1=O the results were MLLE-PAM2 inh 13, eIF4H inh -2 and PABP polyA inh inactive.
For Fc1ccc(NCc2nnc(SCc3nnc(-c4ccccc4)o3)n2Cc2ccccc2)cc1 the results were MLLE-PAM2 inh -57, 14-3-3 Bad PPI 5, eIF4H inh 58*, PABP polyA inh inactive and eIF4E 4G PPI -7.
Screening CC(CNC(=O)c1ccc(OC2CCN(Cc3ccccn3)CC2)cc1)c1ccccc1 (centres undefined) returned MLLE-PAM2 inh -4, eIF4H inh -9 and PABP polyA inh inactive.
For Cc1ccc(NC2OC(C(O)CO)C(O)C2O)cc1[N+](=O)[O-] (centres undefined) the results were MLLE-PAM2 inh -1, 14-3-3 Bad PPI -8, eIF4H inh 93*, PABP polyA inh inactive and eIF4E 4G PPI -2.
For Cn1c(C(=O)N[C@@H](C(=O)O)c2ccccc2)cc2cc(Cl)ccc21 the results were MLLE-PAM2 inh -17, eIF4H inh 62 and PABP polyA inh active.
`Cc1ccc(OCC(O)CN2CCN(Cc3ccc4c(c3)OCO4)CC2)c(C)c1` (centres undefined) gave MLLE-PAM2 inh -3, 14-3-3 Bad PPI 77*, eIF4H inh -9, PABP polyA inh inactive and eIF4E 4G PPI 8.
`CCCCCC(O)C=CC1C(O)CC(O)C1CC=CCCCC(=O)O` (centres undefined) gave MLLE-PAM2 inh -3.
`COc1ccccc1N(C)S(=O)(=O)c1ccc(C(=O)Nc2ccncc2)cc1` gave MLLE-PAM2 inh -7.
Screening COc1cc(/C=C2\SC(=Nc3ccccc3)N(CCc3c[nH]c4ccccc34)C2=O)ccc1OC(C)C(=O)O (centres undefined) returned MLLE-PAM2 inh -22, 14-3-3 Bad PPI -7, eIF4H inh 15, PABP polyA inh inactive and eIF4E 4G PPI 5.
Nc1nc(-c2cc(O)ccc2[N+](=O)[O-])cc(-c2ccccc2)c1[N+](=O)[O-] was read as MLLE-PAM2 inh -17, eIF4H inh 98* and PABP polyA inh active.
For O=C(CCN1C(=O)/C(=C\C=C\c2ccccc2)SC1=S)Nc1cccc(C(=O)O)c1 the results were MLLE-PAM2 inh -7, eIF4H inh 88* and PABP polyA inh active.
Screening CCOc1ccc2c(c1)n([O-])c1c([n+]2=O)CCCC1 returned MLLE-PAM2 inh 43*, 14-3-3 Bad PPI 9, eIF4H inh -3, PABP polyA inh inactive and eIF4E 4G PPI -1.
